Measurements as given in PubChem BioAssay AID1508600 (Functional Genomics Laboratory (NCATS/FGL), 2020).
Among all 53,000 sequences or so, about 3,700 (7%) were called active. This is one part of a sample in which actives are shown more often than they occur. Unmarked numbers belong to inactive results.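 The calls were made as follows: active = gene knockdowns whose robust z-score for IL-1 alpha signal is at least 2 or at most -2, so actives lie on both sides; inactive = the rest.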

Assay: Components of the Cytosolic LPS Sensing Pathway: Gene Identification via Genome-wide siRNA Screen;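 also: robust z of the log signal after scaling to non-targeting control siRNA wells of the plate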
Conditions: RAW264.7 macrophages, IL-1a HTRF, actives lie on both sides, screened at 100 nM (by protocol), cells primed 5 h with Pam3CSK4 first
Outline: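 RAW264.7; siRNA 100 nM final, RNAiMAX, 48h 37 degrees C; Pam3CSK4 5 h; LipidA + TransIT-TKO 24 h; IL-1a HTRF; CellTiter-Glo viability; robust z vs negative-control median.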

**Q.** For CCCUACAGUACUAAUCAAATT against Ptgs2, which z-score is on record?
**A.** 0.6

**Q.** For GGUUCUAGACAAUUACCUGTT against Clic1, which z-score is on record?
**A.** 2.43 (active)

**Q.** Which z-score does the source give for GCUAGACUUCUUUGUGCGATT against Abhd8 here?
**A.** 0.656

**Q.** For GGAGAAAGACCAUUACUGUTT against Ly6e, which z-score is on record?
**A.** 1.63

**Q.** For GGUAGAGAACCAGAGGCAUTT against Ninj2, which z-score is on record?
**A.** -0.164

**Q.** With GGUUACCAGAAAAUAACUATT against E130114P18Rik as the sequence, how does the z-score read?
**A.** 0.852

**Q.** Which z-score does the source give for GGAGAUUAUCACAACUAUUTT against Sash3 here?
**A.** 0.845

**Q.** With GCUGGAUCCAUCUAAUUGCTT against Klhl12 as the sequence, how does the z-score read?
**A.** 0.0684

**Q.** With GGCGAAUGCGCUUCUGAUATT against BC053393 as the sequence, how does the z-score read?
**A.** 2.29 (active)

**Q.** With CCAUCGUAUUUAACCACAUTT against Dtymk as the sequence, how does the z-score read?
**A.** 0.206

**Q.** Which z-score does the source give for GAACCAGACUAAGAACUGUTT against Cox6b1 here?
**A.** 5.31 (active)

**Q.** For CCUUGACCUUAAUGUCUUCTT against Fgf23, which z-score is on record?
**A.** 2.05 (active)

**Q.** Which z-score does the source give for GGACAAUUCAGAGUGAUAGTT against Mog here?
**A.** -2.21 (active)

**Q.** For GGGCUUCAACACUGAGAAGTT against Arl4d, which z-score is on record?
**A.** -1.04

**Q.** Which z-score does the source give for GCAGCAUCGCUAUGUCCUGTT against Ccl26 here?
**A.** 0.182

**Q.** With GCUUUAUGAGUUCACGGAGTT against Prkab2 as the sequence, how does the z-score read?
**A.** 1.02

**Q.** For GGGUCUCUUGUGGUACAUCTT against Cln3, which z-score is on record?
**A.** 3.41 (active)

**Q.** With GGGUGAUGAUCUUCAGCAATT against Txnrd3 as the sequence, how does the z-score read?
**A.** -0.616

**Q.** For GCAGAAAGAAACGUAAAUGTT against Dhx57, which z-score is on record?
**A.** 0.464

**Q.** With GGACCAUGGAUAUUUAAAGTT against Mafk as the sequence, how does the z-score read?
**A.** -0.297

**Q.** With CGCGACAGAAUCAGUACAATT against Hnf4g as the sequence, how does the z-score read?
**A.** 2.17 (active)

**Q.** Which z-score does the source give for CGGUCAUUUGAAGUAGGAATT against Pwwp3a here?
**A.** 0.76

**Q.** Which z-score does the source give for GGUAUCCUCUCUUGUCUUGTT against Clec9a here?
**A.** -0.0393

**Q.** For GGUGACUGGUAAAUGCCAGTT against Olfr1502, which z-score is on record?
**A.** -0.428

**Q.** With GGACAACGGAUUUUAGGAGTT against Barhl2 as the sequence, how does the z-score read?
**A.** 0.44

**Q.** For GGAGAAUGGCCACGUAAAATT against Marcks, which z-score is on record?
**A.** 0.294

**Q.** For GAUCCGUUGGGAAAAGAACTT against Ssbp4, which z-score is on record?
**A.** -0.881

**Q.** Which z-score does the source give for CCAUGGGAUAUGAUUUACATT against Phf11a here?
**A.** 3.49 (active)

**Q.** Which z-score does the source give for CGUGAGCACAAAAAUAUUGTT against Fchsd2 here?
**A.** -0.251

**Q.** For GGGCUGUUCCAUUUCUUUATT against Atcay, which z-score is on record?
**A.** 0.727

**Q.** Which z-score does the source give for GCCGCAUCCACACAUCUCUTT against Daam2 here?
**A.** 0.465

**Q.** With CCGGUAAUGAGUUCAAGUGTT against Arsa as the sequence, how does the z-score read?
**A.** 1.12

**Q.** Which z-score does the source give for GGAAAAGUGGUGAACGACATT against Tm4sf4 here?
**A.** 0.798

**Q.** With GCUACCGUGGGCGAUGUAATT against Dbi as the sequence, how does the z-score read?
**A.** -0.37

**Q.** For GGUAGCAUAGGCUAGCAUATT against Crcp, which z-score is on record?
**A.** 0.0494

**Q.** With GCCAUAUGCUAUCAAGAUGTT against Pskh1 as the sequence, how does the z-score read?
**A.** -0.715

**Q.** With GCUAUAGAUUGGCUUUAUGTT against Depdc1a as the sequence, how does the z-score read?
**A.** 0.727

**Q.** For GGCUGGUGCUGAAUAUCUUTT against Bnip5, which z-score is on record?
**A.** 0.507

**Q.** Which z-score does the source give for CCUAGAGAGACAUAUUGUUTT against Vstm4 here?
**A.** -0.206

**Q.** For CCGGGUAGUCUUUUUGGUGTT against 9130019O22Rik, which z-score is on record?
**A.** -1.72

**Q.** With GGAUAUUAACUAUGGGUUUTT against Tlr2 as the sequence, how does the z-score read?
**A.** 0.605

**Q.** With GCGUGGAGUCUUCAGUCAUTT against Vhl as the sequence, how does the z-score read?
**A.** -0.101

**Q.** Which z-score does the source give for GGAACCUAUGGAAGGCGUATT against Ino80b here?
**A.** 2.64 (active)

**Q.** Which z-score does the source give for GGAGUAGAUGACAACACUATT against Defb19 here?
**A.** -0.401

**Q.** Which z-score does the source give for GGAAGCCAUUAUACAUGACTT against Uvrag here?
**A.** -0.261

**Q.** With GGUCGAAAUGAUCUCCAACTT against Poli as the sequence, how does the z-score read?
**A.** -0.687

**Q.** For GGCUCUCAAUUUUAUUUCUTT against Ncaph2, which z-score is on record?
**A.** 0.894

**Q.** For GUCAUCAAACUAGGUGCUGTT against Olfr584, which z-score is on record?
**A.** -2.22 (active)

**Q.** With GCUGCUGGAGUGCAACUAATT against Tradd as the sequence, how does the z-score read?
**A.** 0.391

**Q.** For CCAUCUUGAAGAUUCGUUCTT against Olfr486, which z-score is on record?
**A.** -1.24

**Q.** With GGUGUGAGUGUAAGUUUAUTT against Wnt16 as the sequence, how does the z-score read?
**A.** 1.1

**Q.** For GGUUUCGAACUGAUGAAGCTT against Nemf, which z-score is on record?
**A.** 0.284

**Q.** For GGCUUUGACCCGAAAAGAATT against Tut4, which z-score is on record?
**A.** -0.0161

**Q.** With GGGAUUUCUGGAGAAAAUGTT against Csta2 as the sequence, how does the z-score read?
**A.** -0.872

**Q.** Which z-score does the source give for GGAGAACUGAAGAAUCCAATT against Med11 here?
**A.** 1.78

**Q.** For GGGCAGAAAACAACUGGAATT against Pappa, which z-score is on record?
**A.** -1.1

**Q.** For GGAGAAUGCUAAGGUUACUTT against Pcdhga9, which z-score is on record?
**A.** 0.269

**Q.** For GCCUACAGGAGUGAGAUAATT against Arhgap33os, which z-score is on record?
**A.** -1.36

**Q.** With GGAGUAACUAUUCCCAAUUTT against Herc1 as the sequence, how does the z-score read?
**A.** 1.41

**Q.** Which z-score does the source give for GCCACACUUAAGUCAGACCTT against Tprn here?
**A.** 0.597

**Q.** For GGUGGAUAGAGCAAUUGAATT against Jph1, which z-score is on record?
**A.** 1.5

**Q.** Which z-score does the source give for CCUUCUACUAAUCAAGAGATT against Sparc here?
**A.** -0.578

**Q.** Which z-score does the source give for GGUGGAGAUUGUUUGUAAATT against Lratd1 here?
**A.** 1.56

**Q.** Which z-score does the source give for GGCGGACUUGGAUUACAGCTT against Rassf10 here?
**A.** 2.21 (active)

**Q.** Which z-score does the source give for GCCUCACUUGAUGAAAUGGTT against Sccpdh here?
**A.** -2.13 (active)

**Q.** For GGUGAAACCCUGAAAGUCCTT against Tmem154, which z-score is on record?
**A.** -0.169

**Q.** With GCACUGGACCAAAGAACGGTT against Cercam as the sequence, how does the z-score read?
**A.** 1.14

**Q.** Which z-score does the source give for CCACUAAUUACAGUAACAUTT against Akr1c20 here?
**A.** -1.11

**Q.** For GCAUGCUUAAGCCUAUAAATT against Ncstn, which z-score is on record?
**A.** -1.88
